Columns and labels:
Assay in all cases: protein domain microarray probed with biotinylated miRNA; Domain array: 20 mM Tris-HCl pH 7.4, 200 mM KCl, 0.2 mM EDTA, 0.05% NP40, 2 ug/ul heparin, overnight 4 C. ORF array: PBS pH 7.0 with RNase inhibitor, 100 ng RNA; high values mean tight binding
Conditions in all cases: ssRNA
[1] = target: T1, RBM19(5-6) (Homo sapiens, UniProt Q9Y4C8)
T1 sequence: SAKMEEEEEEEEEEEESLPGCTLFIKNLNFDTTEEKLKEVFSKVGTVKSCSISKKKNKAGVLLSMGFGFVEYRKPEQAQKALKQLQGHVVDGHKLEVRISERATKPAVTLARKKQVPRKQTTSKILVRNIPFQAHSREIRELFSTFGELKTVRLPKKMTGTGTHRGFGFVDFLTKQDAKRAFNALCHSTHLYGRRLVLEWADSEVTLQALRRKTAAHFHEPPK

[2] = target: T2, SSB (Homo sapiens, UniProt P05455)
T2 sequence: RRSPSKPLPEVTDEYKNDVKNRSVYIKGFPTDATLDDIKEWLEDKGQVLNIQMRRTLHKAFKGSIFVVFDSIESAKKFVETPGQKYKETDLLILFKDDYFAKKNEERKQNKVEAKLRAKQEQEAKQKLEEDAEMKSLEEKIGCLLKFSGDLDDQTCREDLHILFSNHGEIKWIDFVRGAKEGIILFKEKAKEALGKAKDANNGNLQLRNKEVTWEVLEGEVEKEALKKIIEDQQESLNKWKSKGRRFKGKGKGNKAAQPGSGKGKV

[3] = target: SAFB2 (Homo sapiens, UniProt Q14151)
Chain of SAFB2 (Q14151 380-500): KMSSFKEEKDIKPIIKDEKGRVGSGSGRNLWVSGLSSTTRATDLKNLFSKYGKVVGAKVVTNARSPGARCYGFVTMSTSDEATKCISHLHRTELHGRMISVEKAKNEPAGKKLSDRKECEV

[4] = target: T3, RBM42 (Homo sapiens, UniProt Q9BTD8)
T3 sequence: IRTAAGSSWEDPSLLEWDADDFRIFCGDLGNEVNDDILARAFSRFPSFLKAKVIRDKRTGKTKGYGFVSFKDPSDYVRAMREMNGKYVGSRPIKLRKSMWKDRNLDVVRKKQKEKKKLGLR

[5] = target: T4, RBM9 (Homo sapiens, UniProt O43251)
T4 sequence: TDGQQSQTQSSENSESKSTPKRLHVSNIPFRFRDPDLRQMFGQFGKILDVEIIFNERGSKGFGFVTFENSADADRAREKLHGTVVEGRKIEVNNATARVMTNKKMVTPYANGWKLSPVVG

[6] = target: T5, RBM26(1) (Homo sapiens, UniProt Q5T8P6)
T5 sequence: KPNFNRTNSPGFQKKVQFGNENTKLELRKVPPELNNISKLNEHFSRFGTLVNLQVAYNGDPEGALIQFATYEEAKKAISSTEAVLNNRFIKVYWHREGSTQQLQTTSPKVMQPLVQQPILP

[7] = target: T6, TIA1 (Homo sapiens, UniProt P31483)
T6 sequence: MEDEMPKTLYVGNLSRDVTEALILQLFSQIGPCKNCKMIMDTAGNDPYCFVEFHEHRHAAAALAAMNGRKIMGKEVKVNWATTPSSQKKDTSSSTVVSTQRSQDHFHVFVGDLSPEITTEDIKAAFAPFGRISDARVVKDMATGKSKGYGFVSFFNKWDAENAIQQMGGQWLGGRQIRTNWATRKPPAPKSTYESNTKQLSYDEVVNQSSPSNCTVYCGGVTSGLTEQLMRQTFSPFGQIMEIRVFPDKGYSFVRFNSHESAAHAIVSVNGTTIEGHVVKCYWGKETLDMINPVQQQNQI

[8] = target: T7, ADAR(2) (Homo sapiens, UniProt P55265)
T7 sequence: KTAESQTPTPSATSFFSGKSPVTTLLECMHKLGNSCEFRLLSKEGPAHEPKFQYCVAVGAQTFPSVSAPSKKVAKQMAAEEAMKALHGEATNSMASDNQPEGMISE

[9] = target: T8, RBM28(3-4) (Homo sapiens, UniProt Q9NW13)
T8 sequence: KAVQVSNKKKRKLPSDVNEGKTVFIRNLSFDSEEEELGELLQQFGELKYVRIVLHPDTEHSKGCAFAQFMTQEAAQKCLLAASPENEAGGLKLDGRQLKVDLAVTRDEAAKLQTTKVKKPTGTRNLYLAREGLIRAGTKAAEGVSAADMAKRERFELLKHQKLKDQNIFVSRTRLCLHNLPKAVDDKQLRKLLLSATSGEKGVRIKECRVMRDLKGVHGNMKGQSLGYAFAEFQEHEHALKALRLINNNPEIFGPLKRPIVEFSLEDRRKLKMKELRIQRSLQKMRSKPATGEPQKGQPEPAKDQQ

[10] = target: T9, RBM48 (Homo sapiens, UniProt Q5RL73)
T9 sequence: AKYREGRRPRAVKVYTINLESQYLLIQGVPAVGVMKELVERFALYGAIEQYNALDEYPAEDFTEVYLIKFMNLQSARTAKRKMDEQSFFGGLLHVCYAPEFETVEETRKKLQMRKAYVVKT

[11] = target: T10, Kanadaptin (Homo sapiens, UniProt Q9BWU0)
T10 sequence: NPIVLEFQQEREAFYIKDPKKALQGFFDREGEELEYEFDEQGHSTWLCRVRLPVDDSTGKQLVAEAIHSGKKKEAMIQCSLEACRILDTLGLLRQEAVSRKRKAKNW

[12] = target: ROD1(1-2) (Homo sapiens, UniProt O95758)
Chain of ROD1(1-2) (O95758 40-280): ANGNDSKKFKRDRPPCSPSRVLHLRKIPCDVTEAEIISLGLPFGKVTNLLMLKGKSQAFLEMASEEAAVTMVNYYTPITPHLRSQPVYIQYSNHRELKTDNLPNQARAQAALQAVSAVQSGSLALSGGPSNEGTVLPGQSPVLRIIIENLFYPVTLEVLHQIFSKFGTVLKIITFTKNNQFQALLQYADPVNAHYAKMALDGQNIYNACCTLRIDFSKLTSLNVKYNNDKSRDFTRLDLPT

[13] = target: T11, NOVA1(1-2) (Homo sapiens, UniProt P51513)
T11 chain: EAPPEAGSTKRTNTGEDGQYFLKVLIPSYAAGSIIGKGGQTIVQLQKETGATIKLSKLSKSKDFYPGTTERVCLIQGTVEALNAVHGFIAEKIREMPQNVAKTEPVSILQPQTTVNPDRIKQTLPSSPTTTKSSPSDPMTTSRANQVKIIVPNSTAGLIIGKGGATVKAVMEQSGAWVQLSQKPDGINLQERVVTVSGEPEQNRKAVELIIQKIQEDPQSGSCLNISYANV

[14] = target: T12, PPRC1 (Homo sapiens, UniProt Q5VV67)
T12 sequence: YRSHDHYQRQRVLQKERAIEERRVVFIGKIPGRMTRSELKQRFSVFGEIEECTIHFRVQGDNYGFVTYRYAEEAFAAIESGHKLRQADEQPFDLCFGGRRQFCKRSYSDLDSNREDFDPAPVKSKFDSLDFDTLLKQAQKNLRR

[15] = target: T13, ZNF638 (Homo sapiens, UniProt Q14966)
T13 sequence: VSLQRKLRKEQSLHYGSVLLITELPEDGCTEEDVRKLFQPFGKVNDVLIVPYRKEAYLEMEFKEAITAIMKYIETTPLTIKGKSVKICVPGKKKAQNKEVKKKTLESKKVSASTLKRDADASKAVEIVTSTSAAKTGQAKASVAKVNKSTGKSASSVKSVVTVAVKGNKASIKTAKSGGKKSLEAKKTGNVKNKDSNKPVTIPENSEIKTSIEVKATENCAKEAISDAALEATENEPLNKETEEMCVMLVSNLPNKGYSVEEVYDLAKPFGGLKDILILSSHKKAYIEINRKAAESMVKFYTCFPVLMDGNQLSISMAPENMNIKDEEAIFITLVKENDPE

[16] = target: PKR(1-2) (Homo sapiens, UniProt P19525)
Chain of PKR(1-2) (P19525 1-186): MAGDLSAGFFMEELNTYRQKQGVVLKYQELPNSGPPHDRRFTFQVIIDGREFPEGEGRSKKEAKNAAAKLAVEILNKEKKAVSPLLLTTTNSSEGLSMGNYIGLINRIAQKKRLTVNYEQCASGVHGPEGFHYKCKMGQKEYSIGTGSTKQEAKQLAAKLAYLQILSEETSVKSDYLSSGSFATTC

[17] = target: T14, ADAR(3) (Homo sapiens, UniProt P55265)
T14 sequence: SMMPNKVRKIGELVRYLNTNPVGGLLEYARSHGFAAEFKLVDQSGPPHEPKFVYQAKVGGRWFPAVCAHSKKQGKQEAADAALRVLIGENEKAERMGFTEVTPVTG

[18] = target: DDX9(1)/DHX9 (Homo sapiens, UniProt Q08211)
Chain of DDX9(1)/DHX9 (Q08211 1-89): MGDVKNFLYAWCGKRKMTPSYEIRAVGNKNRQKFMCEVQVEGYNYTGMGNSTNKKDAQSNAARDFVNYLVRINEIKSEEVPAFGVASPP

[19] = target: T15, SETD1B (Homo sapiens, UniProt Q9UPS6)
T15 sequence: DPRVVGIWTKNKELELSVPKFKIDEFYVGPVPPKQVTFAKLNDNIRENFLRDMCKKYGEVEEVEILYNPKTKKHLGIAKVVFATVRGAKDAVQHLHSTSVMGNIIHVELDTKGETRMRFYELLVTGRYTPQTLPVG

[20] = target: T16, RBM33 (Homo sapiens, UniProt Q96EV2)
T16 sequence: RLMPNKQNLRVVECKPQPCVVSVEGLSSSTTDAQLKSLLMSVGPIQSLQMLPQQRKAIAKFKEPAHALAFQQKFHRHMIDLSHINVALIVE

Row | Sequence | binding signal [1] [fluorescence intensity] | binding signal [2] [fluorescence intensity] | binding signal [3] [fluorescence intensity] | binding signal [4] [fluorescence intensity] | binding signal [5] [fluorescence intensity] | binding signal [6] [fluorescence intensity] | binding signal [7] [fluorescence intensity] | binding signal [8] [fluorescence intensity] | binding signal [9] [fluorescence intensity] | binding signal [10] [fluorescence intensity] | binding signal [11] [fluorescence intensity] | binding signal [12] [fluorescence intensity] | binding signal [13] [fluorescence intensity] | binding signal [14] [fluorescence intensity] | binding signal [15] [fluorescence intensity] | binding signal [16] [fluorescence intensity] | binding signal [17] [fluorescence intensity] | binding signal [18] [fluorescence intensity] | binding signal [19] [fluorescence intensity] | binding signal [20] [fluorescence intensity]
1 | UAGCUUAUCAGACUGAUGUUGA | 23.1 ± 1.03 | 22.6 ± 3.15 | 54.58 ± 0.247 | 21 ± 0.962 | 916 ± 20.1 | 31 ± 1.68 | 631 ± 33.9 | 23.2 ± 3.02 |  |  |  |  |  |  |  |  |  |  |  | 
2 | UGAGGUAGUAGGUUGUGUGGUU | 318.4 ± 2.5 | 686 ± 34.9 | 826.5 ± 2.57 | 613 ± 9.75 | 1610 ± 18 | 1560 ± 215 | 871 ± 40.8 | 22.6 ± 1.85 | 135 ± 19.4 | 128 ± 27.9 | 62.8 ± 3.11 | 562 ± 23.1 | 134 ± 4.86 | 155 ± 53.3 | 57.9 ± 2.93 | 53.5 ± 3.56 | 31.8 ± 4.56 | 68.5 ± 11.3 | 24.2 ± 1.14 | 32.8 ± 1.94
3 | UGAGGUAGUAGGUUGUAUAGUU | 39.6 ± 0.516 | 76.1 ± 6.81 | 130 ± 21.8 | 57.7 ± 4.36 | 693 ± 16.3 | 395 ± 44.7 | 584.8 ± 5.47 | 21.92 ± 0.0141 |  |  |  | 49.2 ± 4.26 | 27.6 ± 0.799 | 24.9 ± 1.13 |  |  |  |  | 21.4 ± 1.84 | 24.2 ± 0.735
4 | UGAGGUAGUAGGUUGUAUGGUU | 231.1 ± 1.89 | 770 ± 38.1 | 488.9 ± 0.622 | 362 ± 5.61 | 1940 ± 112 | 1460 ± 57.5 | 1030 ± 40.8 | 22.7 ± 0.559 | 77 ± 4.09 | 94.7 ± 35.8 | 47.3 ± 6.22 | 367 ± 26.4 | 90.1 ± 7.43 | 134 ± 3.36 | 38.3 ± 1.35 | 28.7 ± 2.65 | 30.3 ± 3.34 | 49.7 ± 9.25 | 22.4 ± 0.396 | 40.1 ± 0.601
5 | AGAGGUAGUAGGUUGCAUAGUU | 122 ± 10.5 | 587.4 ± 5.08 | 328.4 ± 1.94 | 231 ± 13.5 | 2720 ± 95.4 | 1530 ± 59.8 | 1240 ± 50.7 | 23.9 ± 0.346 | 54.1 ± 1.09 | 90.1 ± 12.4 | 33.9 ± 1.02 | 339 ± 66.7 | 318 ± 18.7 | 97 ± 3.22 | 29.21 ± 0.262 | 24.8 ± 1.68 | 24.2 ± 0.771 | 29.6 ± 4.33 | 20.2 ± 1.15 | 28.3 ± 2.28
6 | CAGUGCAAUGAUGAAAGGGCAU | 110 ± 1.73 | 324 ± 18.3 | 298 ± 17.8 | 187 ± 2.13 | 1850 ± 25.3 | 478 ± 6.75 | 537.8 ± 3.27 | 22 ± 1.29 | 25.9 ± 2.84 | 51.01 ± 0.233 |  | 116 ± 66.5 | 260.9 ± 1.94 | 43 ± 4.72 | 33.6 ± 1.92 |  |  |  |  | 26.1 ± 1.95

From publication PMC11574364
